The list is not random: actives were taken first. Their share in the collection is about 14%.
Pf growth 48h – inhibits P. falciparum growth in the first generation, 48 h; P. falciparum luciferase growth in erythrocytes, 48 h; Potency, µM (series often up to 28.7 µM), inactives show at the highest dose activity change, negative = inhibition, most hits filed as inhibitors; 5.9% of 310,000 active; AID 504832; also: potency is read from the fitted curve at half-maximal effect
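Erythrocytes infected with P. falciparum carrying an integrated firefly luciferase reporter (2% hematocrit, 0.1% parasitemia final) were exposed to compounds in RPMI 1640 with 0.5% Albumax at 37 C, 5% CO2. Growth inhibition was scored as reduced luminescence.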
FBPA Giardia inh – blocks Giardia fructose-bisphosphate aldolase activity | A8B2U2 | purified Giardia FBPA | Potency, µM (titrated, usually from 59.6 µM), for inactives: top-dose activity, negative = inhibition, most hits filed as inhibitors | 0.71% of 290,000 active | AID 2451; also: potency is read from the fitted curve at half-maximal effect; nearly all actives have a fitted effect of over 55% in size
Target sequence (A8B2U2 whole entry, looked up): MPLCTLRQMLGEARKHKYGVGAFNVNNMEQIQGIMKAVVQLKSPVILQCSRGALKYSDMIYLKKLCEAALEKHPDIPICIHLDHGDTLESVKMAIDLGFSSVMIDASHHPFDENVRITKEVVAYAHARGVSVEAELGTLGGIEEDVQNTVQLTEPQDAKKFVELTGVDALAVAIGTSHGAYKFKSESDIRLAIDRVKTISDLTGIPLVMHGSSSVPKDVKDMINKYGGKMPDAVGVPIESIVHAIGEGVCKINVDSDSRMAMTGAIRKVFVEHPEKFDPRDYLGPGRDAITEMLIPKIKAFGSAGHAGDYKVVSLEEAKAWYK
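40 nM FBPA preincubated 10 min at RT with compound (up to 57.5 uM final), then substrate plus GAPDH/TPI/NAD/arsenate coupling and diaphorase/resazurin added. Fluorescence read after 20 min at RT, 525/598 nm.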
HCMV inh – human cytomegalovirus inhibition | HFF cells, HCMV-luciferase reporter, 72 h; hits give low values | activity change, negative = inhibition, % at 57.5 µM | 4.5% of 410,000 active | AID 1259415; in the data active = activity change below about -60%; inconclusive = no clear call, values can overlap the other calls; inactive = above about -39%
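HFF cells seeded 16 h at 37C, treated with compounds, infected with luciferase-reporter HCMV at MOI 1 PFU/cell; luciferase read at 72 h post infection, normalized to buffer-only and Salinomycin controls.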
Pf growth 96h – inhibits malaria parasite growth, 96 h | P. falciparum luciferase reporter growth, 96 h | Potency, µM (doses to about 28.7 µM), for inactives: at the highest dose activity change, negative = inhibition, hits mostly inhibitors | 6.9% of 320,000 active | AID 504834; also: potency is read from the fitted curve at half-maximal effect
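Compounds incubated with erythrocytes infected by luciferase-expressing P. falciparum (2% hematocrit, 0.05% parasitemia final) for 96 hours, 37 C in 5% CO2. Growth inhibition scored as decreased luciferase luminescence.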
Sm TGR inh – inhibitors of Schistosoma mansoni thioredoxin glutathione reductase | purified TGR, DTNB reduction, TNB absorbance 405 nm | Potency, µM (series often up to 114 µM), inactives show at the top dose activity change, negative = inhibition, usual class: inhibitors | 3% of 360,000 active; also: potency is read from the fitted curve at half-maximal effect; nearly all actives have a fitted effect of over 60% in size
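Kinetic colorimetric format: TGR-catalysed, NADPH-driven DTNB reduction monitored via TNB absorbance. Enzyme dispensed at 20 nM; compound exposure 15 min at room temperature before reaction start.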
Starred values were filed as active, the others as inactive; u = inconclusive; x = not tested or not shown; [ ] = dose if it differs, or a comment. Unless noted, calls follow the shape of the dose curve; as a rule, active = well fitted curve in the direction sought with a large enough effect; inconclusive = small, poorly fitted or top-dose-only effect, or another doubt; inactive = no such curve, though single readings can be large; an effect the other way counts as inactive or inconclusive. % is scaled to controls: 0 for no effect and ±100 for the full control effect.

SMILES	Pf growth 48h	FBPA Giardia inh	HCMV inh	Pf growth 96h	Sm TGR inh
O=C(O)C1CCN(c2nc(-c3ccccc3)nc3c2oc2ccccc23)CC1	u	28.4%	-6.2	11.7µM*	7.7%
O=C(CSc1ncc(-c2ccccc2)n1C1CCCC1)N1CCc2ccccc21	u	4.6%	45.3	u	u
CCCNC(=O)c1ccc(OC)cc1OC	35.9%	6.3%	-9.7	23.1%	5.5%
CCc1ccc(NC(=O)c2cnn3ccccc23)cc1	x	-12.9%	-31.2	1.17µM*	-6.4%
CCc1ccc(-n2c(C)cc(/C=N/NC(=O)OC)c2C)cc1	u	-9.1%	-84.3*	4.4%	-17.4%
COc1ccccc1C(=O)NCCOc1ccc(C(C)(C)C)cc1	u	5.9%	-14.9	14.7µM*	1.5%
COCCCNC(=S)N1CCN(c2nc(-c3ccccc3)cs2)CC1	-6.5%	2.1%	-67.4*	u	2.8%
CC1(C)Cc2ccccc2C(c2cc3ccccc3oc2=O)=N1	8.28µM*	3.9%	-70.2*	u	-26.7%
Cc1ccc(NC(=O)CSc2nnnn2-c2cccnc2)c(C)c1	7.2%	-4.8%	-22.6	11.8%	-1.7%
C[C@H]1COc2cc(N3CCOCC3)ccc2S(=O)(=O)N1	x	x	8.9	x	x
COc1ccc(C(=O)NCCc2c[nH]c3ccccc23)cc1OC	-14.5%	4.0%	14.5	u	0.7%
O=[N+]([O-])c1ccc(OC2OCC(O)C(O)C2O)cc1 (centres undefined)	x	x	-22.2	x	x
O=C(N/C=C/c1ccco1)NCc1ccccc1	-7.1%	-9.9%	-28.6	14.5%	25.1µM*
CSc1ccc(/C=C/C(=O)OCC(=O)N2CCN(S(=O)(=O)c3ccc(C)cc3C)CC2)cc1	u	x	-33.5	-35.9%	2.1%
Nc1nc(CN2CCN(c3ccccc3)CC2)nc(N2CCCc3ccccc32)n1	u	-1.8%	33.9	9.28µM*	u
COc1ccc(/C=N/Nc2cc(N(C)C)nc(N(C)C)n2)cc1	u	u	35.9	11.7µM*	-6.9%
CC1CCCC/C1=N/Nc1ccc([N+](=O)[O-])cc1[N+](=O)[O-] (centres undefined)	x	5.5%	-11.5	236.7%	-22.0%
COc1ccc2c(c1)C(=O)[C@H](OC(=O)NCc1ccc3c(c1)OCO3)[C@@H](c1ccc(OC)c(Br)c1)O2	x	0.1%	x	x	x
CCn1ncc(Br)c1C(=O)Nc1ccc(C(C)C)cc1	-7.7%[0.00184 µM]	-1.3%	150.5	u	-1.9%
O=S(=O)(CCSc1nc2ccccc2s1)c1nc2ccccc2s1	11.7µM*	-9.0%	-85.4*	36.9%	0.1µM*
Cc1ccc(C(C2=C(O)CC(C)(C)CC2=O)C2C(=O)CC(C)(C)CC2=O)s1 (centres undefined)	16.1%	0.4%	-9.4	49.1%	u
CC(C)c1[nH]nc2c1C(c1cccc(C(F)(F)F)c1)N(c1ccccc1)C2=O (centres undefined)	x	x	-32.5	x	x
O=C(CCNC(=O)c1ccc([N+](=O)[O-])cc1)Nc1nc2ccccc2[nH]1	-14.3%	x	28.2	15.9%	-2.9%
COc1ccc(-c2nnc(SCc3ncc(-c4ccccc4)o3)o2)cc1	u	22.1%	-14.6	60.9%	39.8µM*
Cc1c(NC(=O)OCCNC(=O)COc2c(Cl)cccc2Cl)sc(=S)n1C	u	0.3%	21.3	9.28µM*	-23.1%
SMILES	Pf growth 48h	FBPA Giardia inh	HCMV inh	Pf growth 96h	Sm TGR inh
CCC(CC)C(=O)NCCc1cc2c(C)ccc(C)c2[nH]c1=O	7.8%	5.3%	5.8	49.4%	0.3%
COc1ccc(C(=O)Nc2ccc(NC(=O)C3CC3)nc2)cc1	9.0%	-14.5%	-33.7	10.4µM*	-5.7%
CC1CCCN(S(=O)(=O)c2ccc(NC(=O)C3CC(=O)N(c4ccccc4)C3)cc2)C1 (centres undefined)	0.0%	4.1%	u	9.28µM*	-8.9%
c1ccc(Cn2nnc3c(NCc4ccc5c(c4)OCO5)nc(C4CC4)nc32)cc1	0.8%	3.6%	-13.7	x	9.7%
Cn1c2c(c(=O)n(C)c1=O)C(C(F)(F)F)(C(F)(F)F)N=C(CCC1CCCCC1)N2	u	0.9%	-103.0*	11.7µM*	8.1%
Cc1ccc(-c2cc(C3C4C=CCC(C)C4C(=O)N3Cc3ccccc3)ccc2F)cc1 (centres undefined)	x	-1.8%	x	x	x

Screening data as filed in PubChem.
